Legend:
Conditions in all cases: concentration: 1 μM,replicates: in singlicate; n = 1
PLK2 = tested on: PLK2
PLK3 = tested on: PLK3
PLK4 = tested on: PLK4
PRKCD = tested on: PRKCD
PRKCE = tested on: PRKCE
PRKCH = tested on: PRKCH
PRKCI = tested on: PRKCI
PRKCQ = tested on: PRKCQ
PRKD1 = tested on: PRKD1
PRKD2 = tested on: PRKD2
PRKD3 = tested on: PRKD3
PRKG1 = tested on: PRKG1
PRKG2 = tested on: PRKG2
PRKR = tested on: T1, PRKR
T1 construct: gene EIF2AK2

PRKX = tested on: PRKX
PRP4 = tested on: PRP4
PYK2 = tested on: T2, PYK2
T2 construct: gene PTK2B

QSK = tested on: QSK
RAF1 = tested on: RAF1
RET = tested on: RET
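Note: KINOMEscan kinase panel screen.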

Row | Structure (SMILES) | %Inh (PLK2) [%] | %Inh (PLK3) [%] | %Inh (PLK4) [%] | %Inh (PRKCD) [%] | %Inh (PRKCE) [%] | %Inh (PRKCH) [%] | %Inh (PRKCI) [%] | %Inh (PRKCQ) [%] | %Inh (PRKD1) [%] | %Inh (PRKD2) [%] | %Inh (PRKD3) [%] | %Inh (PRKG1) [%] | %Inh (PRKG2) [%] | %Inh (PRKR) [%] | %Inh (PRKX) [%] | %Inh (PRP4) [%] | %Inh (PYK2) [%] | %Inh (QSK) [%] | %Inh (RAF1) [%] | %Inh (RET) [%]
1 | COc1cc(Nc2nccc(N3CCC(NC(=O)c4cccc(C#N)c4)C3)n2)cc(OC)c1OC (centres unmarked) [GSK1379751] | 0 | 0 | 36 | 0 | 7 | 0 | 0 | 0 | 0 | 0 | 0 | 0 | 0 | 0 | 0 | 54 | 0 | 0 | 26 | 14
2 | COc1cccc(OC)c1C(=O)Nc1cccc(-c2nn3ccccc3c2-c2ccnc(Nc3cccc(F)c3)n2)c1 [GSK361065] | 10 | 0 | 16 | 26 | 14 | 11 | 21 | 17 | 17 | 1 | 2 | 11 | 0 | 0 | 0 | 0 | 8 | 0 | 29 | 90.1
3 | COC(=O)Nc1nc2cc(Oc3ccc(NC(=O)Nc4cc(C(F)(F)F)ccc4Cl)cc3)ccc2[nH]1.Cl [GW697465] | 0 | 0 | 0 | 0 | 11 | 7 | 0 | 6 | 0 | 1 | 9 | 2 | 0 | 0 | 15 | 43 | 24 | 9 | 89 | 100
4 | Cl.c1ccc(Oc2ccc(Nc3ccnc4cc(-c5ccc(CN6CCNCC6)o5)ccc34)cc2)nc1 [GW567142] | 0 | 0 | 16 | 0 | 0 | 0 | 20 | 0 | 24 | 3 | 19 | 0 | 0 | 0 | 20 | 13 | 0 | 0 | 0 | 20
5 | O=C(Nc1cccc(C(F)(F)F)c1)c1cccc(Oc2ccc3nccn3n2)c1 | 11 | 0 | 0 | 22 | 1 | 0 | 13 | 51 | 0 | 0 | 0 | 19 | 1 | 0 | 17 | 8 | 0 | 6 | 75 | 69
6 | CS(=O)(=O)Nc1ccc(-c2ccnc3[nH]ccc23)cc1 [GSK993273] | 0 | 0 | 21 | 42 | 64 | 49 | 26 | 57 | 0 | 0 | 0 | 77 | 77 | 41 | 42 | 64 | 20 | 17 | 12 | 22
7 | CS(=O)c1ccc(-c2coc3ccc(-c4n[nH]c(=O)o4)cc23)cc1 (centres unmarked) | 4 | 6 | 34 | 24 | 7 | 0 | 8 | 2 | 0 | 4 | 0 | 4 | 0 | 20 | 0 | 14 | 4 | 0 | 20 | 12
8 | Cc1ccc(CC(=O)N2CCc3cc(-c4cn(C)c5ncnc(N)c45)ccc32)cc1 [GSK2634758] | 2 | 0 | 0 | 15 | 15 | 35 | 27 | 33 | 0 | 14 | 0 | 4 | 12 | 7 | 12 | 20 | 0 | 0 | 7 | 7
9 | CC(C)S(=O)(=O)N1CCN(Cc2ccc3c(c2)nc(NC(=O)c2ccsc2)n3C[C@H](O)c2ccccc2)CC1 [GW635815] | 0 | 0 | 5 | 11 | 15 | 13 | 18 | 12 | 0 | 0 | 0 | 23 | 18 | 0 | 16 | 10 | 38 | 3 | 6 | 44
10 | CC(=O)Nc1nc2cnc(Nc3cc(NC(=O)c4cccc(CC(C)(C)C#N)c4)ccc3C)nc2s1 | 0 | 3 | 18 | 13 | 0 | 14 | 5 | 11 | 0 | 0 | 0 | 0 | 17 | 0 | 35 | 6 | 9 | 0 | 99.5 | 99.7

Reference: article PMC5540273 (PLoS ONE, 2017)
